From PubChem BioAssay
Hits are enriched below; roughly 1.3% of the tested compounds scored in any of these assays.
Beta2AR agonist: agonists of human beta-2 adrenergic receptor inducing internalization; P07550; Am2.2-beta2AR cells, FAP receptor internalization, flow cytometry; response, % (no concentration beside the values); hit rate 0.43% among 340,000;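 active = response above a set limit, near 3 SD of response in nonfluorescent compounds, cut at about 42% in these data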
Target sequence (P07550 whole entry, looked up): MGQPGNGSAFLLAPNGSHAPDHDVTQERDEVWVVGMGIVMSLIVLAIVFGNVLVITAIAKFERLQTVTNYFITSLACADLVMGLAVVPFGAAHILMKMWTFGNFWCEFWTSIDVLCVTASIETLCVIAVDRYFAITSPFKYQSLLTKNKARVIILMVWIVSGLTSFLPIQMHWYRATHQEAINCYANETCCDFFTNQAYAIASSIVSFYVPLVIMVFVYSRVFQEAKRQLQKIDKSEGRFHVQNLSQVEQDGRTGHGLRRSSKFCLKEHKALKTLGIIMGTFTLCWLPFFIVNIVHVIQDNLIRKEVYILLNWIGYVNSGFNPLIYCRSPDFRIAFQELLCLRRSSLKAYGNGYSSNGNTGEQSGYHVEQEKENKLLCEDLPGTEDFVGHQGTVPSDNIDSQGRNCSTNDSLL
VLA-4 inh: inhibition in a human VLA-4 binding assay. P13612. inhibition, % (about 7 µM as worked out from the volumes in the protocol). VLA-4 expressing cells, ligand binding flow cytometry. hit rate 0.2% among 330,000; in the data active = inhibition above about 50%
NTR1 agonist: NTR1 (human) agonism | NTR1-U2OS beta-arrestin-GFP spot imaging, agonist mode | activation, % at 20 µM | hit rate 0.17% among 330,000;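 active = activation at or above 40% of the spot to cytoplasm intensity ratio, with at least 20 cells analyzed; inconclusive = wells under 20 cells, flagged as cytotoxic or low count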
Bfl-1 A1 inh: inhibitors of the anti-apoptotic protein A1, read as caspase activation | MEF A1-2A-BIM cells, Caspase-Glo 3/7 luminescence, 3 h; percent of clofoctol response, vehicle zero | caspase activation, % (concentration not given with the values) | hit rate 0.066% among 330,000;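 active = over half of replicate activation scores above 10%, or exactly half above 10 with the replicate mean above 10; inconclusive = replicate mean below 10 yet half the replicates above 10; inactive = over half of replicates below 10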
GRK2 aptamer HTS: human GRK2 inhibition via aptamer displacement | P25098 | bead flow cytometry, FAM-aptamer displacement from GRK2 | inhibition of aptamer binding, % at 10 µM | hit rate 0.59% among 330,000 | AID 488847;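 active = inhibition of aptamer binding above 40%, roughly 3 SD of noise, on plates passing a quality check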;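 also: median bead fluorescence of bound FAM aptamer so fluorescent compounds give negative values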
VLA-4 allo CP: confirmation of allosteric modulators of human VLA-4 integrin; shares compounds with VLA-4 inh; U937 cells, HUTS-21 LIBS mAb binding, flow cytometry; LDV ligand present at threefold Kd; inhibition, % at 6.7 µM; hit rate 2% among 1,300; AID 2813; in the data active = inhibition above about 40%
GRK2 CP1: human GRK2 inhibition confirmation, cherry pick 1; shares compounds with GRK2 aptamer HTS; bead-bound GRK2, FAM-aptamer displacement, flow cytometry; aptamer displacement, % at 10 µM; hit rate 4% among 2,000; AID 504451;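 active = aptamer displacement above 40%, near three times the noise of non-fluorescent compounds, on plates passing quality checks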;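 also: negative values mostly reflect intrinsic compound fluorescence rather than true enhancement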
Aptamer quench SP: quenches fluorescent RNA aptamer, GRK2 hit artifact | fluorescence response (% of DMSO), % at 10 µM | 2,000 tested, under 10 active | shares compounds with GRK2 aptamer HTS | Carboxyfluorescein RNA aptamer on beads, flow cytometry quenching; stronger effect = lower value;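 active = compounds that quench the bead-bound fluorescent RNA probe, cutting fluorescence to under half of the solvent control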;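 also: counterscreen run without GRK2 so only probe quenching by compound is measured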
NTR1 ag conf: confirmation of agonists of human NTR1 | activation, % at 20 µM | hit rate 38% among 480 | AID 504550 | shares compounds with NTR1 agonist | NTR1-U2OS beta-arrestin-GFP translocation imaging;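 active = mean activation at 20 µM of at least 40%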
Beta2AR ag CP1: human beta-2 adrenergic receptor agonism, cherry pick; Am2.2-beta2AR cells, FAP surface receptor, flow cytometry; stronger effect = lower value; percent response (surface receptor), % at 10 µM; hit rate 25% among 1,100; AID 540358; shares compounds with Beta2AR agonist;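 active = surface receptor percent response at or below 58%, roughly 3 SD from nonfluorescent compounds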
B2AR FAP counter: flagged in Am2.2 fluorescence counterscreen for beta-2AR agonists; shares compounds with Beta2AR agonist; Am2.2 cells, FAP fluorogen flow cytometry; stronger effect = lower value; calls only at 10 µM; 1,100 tested, under 10 active; AID 588765;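 active = percent response below a set limit in fluorescence channel 1 and below 50% in channel 8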
Hits are given with their value; . = inactive; ? = inconclusive; / = no result given; ! = not active in a repeat.

SMILES | Beta2AR agonist | VLA-4 inh | NTR1 agonist | Bfl-1 A1 inh | GRK2 aptamer HTS | VLA-4 allo CP | others
Cc1cc(OCC(=O)NCc2ccc(S(N)(=O)=O)cc2)c2c3c(c(=O)oc2c1)CCC3 | . | 53.1 | . | . | . | .
Cc1ccc2c(c1)C1CN(C)CCC1N2C(=O)Cc1cccs1 (stereo not given) | . | . | . | . | . | /
CC(=O)O/C(=C1\CC2C3CC=C4CC(OC(C)=O)CCC4(C)C3CCC2(C)C1=O)C(F)(F)F (stereo not given) | . | / | / | / | / | /
Nc1ccc2ccc3cccc[n+]3c2c1 | . | . | . | . | 52.0 | / | GRK2 CP1=.;Aptamer quench SP=44.3
COC(=O)C1=C(c2ccc(OC(F)(F)F)cc2)C[C@@H]2CC[C@H]1N2C(=O)NC1CC1 | . | . | . | . | . | /
Cc1cc(OCC(=O)NC(Cc2ccc(Cl)cc2)C(=O)O)c2c3c(c(=O)oc2c1)CCCC3 (stereo not given) | . | . | . | . | . | /
Cc1ccc2c(c1)C1CN(C)CCC1N2C(=O)COc1ccc(S(=O)(=O)N2CCOCC2)cc1 (stereo not given) | . | . | . | . | . | / | GRK2 CP1=.;Aptamer quench SP=.
CC(C)CC1(CCc2ccccc2)C(=O)NC(=O)NC1=O | . | / | / | / | / | /
Cc1cccnc1-n1c(-c2ccccc2)nc2ccccc2c1=O | . | . | . | . | . | /
CCOc1ccc(C(=O)OC2CC3CCC(C2)N3C)cc1 (stereo not given) | . | . | . | . | . | .
Cc1ccc(-c2nc3ccccc3c(=O)n2-c2ncccc2C)cc1 | . | . | . | . | 60.0 | / | GRK2 CP1=.;Aptamer quench SP=.
NCCc1ccc(OCc2ccccc2)c(OCc2ccccc2)c1 | 43.4 | 73.6 | . | . | . | . | Beta2AR ag CP1=.;B2AR FAP counter=.
COC(=O)C1=C(c2cccc(C#N)c2)C[C@@H]2CC[C@H]1N2C(=O)NCc1cccc2ccccc12 | . | . | . | . | . | /
Cc1ccc2c(c1)C1CN(C)CCC1N2C(=O)/C=C/c1ccc2c(c1)OCO2 (stereo not given) | . | . | . | . | 64.0 | / | GRK2 CP1=.;Aptamer quench SP=.
NP(=O)(Nc1ccccc1)Nc1ccccc1 | . | / | / | / | / | /
COc1cc(/C=C/c2nc3ccccc3c(=O)n2-c2ccccc2O)ccc1O | . | . | . | . | 48.0 | / | GRK2 CP1=.;Aptamer quench SP=.
CCCCOP(=O)(CN1CCOCC1)OCCCC | . | 90.9 | . | . | . | .
CC1=C(O)C(=O)C=C2C1=CC=C1C2(C)CCC2(C)C3CC(C)(C(=O)O)CCC3(C)CCC12C (stereo not given) | 105.0 | / | / | / | / | /
CC1CN1P(=S)(c1ccccc1)N1CC1C (stereo not given) | . | / | / | / | / | /
C[N+]1(C)C2CCC1CC(OC(=O)c1ccccc1)C2 (stereo not given) | . | . | . | . | . | .
CC(=O)OCC12CC(OC(=O)CC(C)C)C(C)=CC1OC1C(O)C(OC(C)=O)C2(C)C12CO2 (stereo not given) | . | / | / | / | / | /
Nc1ncc2[nH]cnc2n1 | . | 52.6! | . | . | . | .
COC(=O)C1=C(c2ccc(C(C)=O)cc2)C[C@@H]2CC[C@H]1N2C | . | . | . | . | . | /
CN1C2CCC1CC(OC(=O)c1ccc(Cl)cc1)C2 (stereo not given) | . | . | . | . | . | .
CN1C2CCC1CC(OC(=O)c1ccc(Cl)cc1)(C(=O)O)C2 (stereo not given) | . | . | . | . | . | .
SMILES | Beta2AR agonist | VLA-4 inh | NTR1 agonist | Bfl-1 A1 inh | GRK2 aptamer HTS | VLA-4 allo CP | others
COC(=O)C1=C(c2ccc(F)cc2F)C[C@@H]2CC[C@H]1N2C(=O)NCCOc1ccccc1 | . | . | . | . | . | /
COCCNC(=O)Cn1cc(C(=O)c2ccccc2F)c2ccccc21 | . | . | . | . | . | .
CCC1(OC(=O)c2ccccc2)CC(C)N(C)CC1C (stereo not given) | . | . | . | . | . | /
COc1ccc(C(=O)OC2C[C@H]3CC[C@H](C2)N3C)cc1OC (stereo not given in full) | . | . | . | . | . | .
COc1cccc(OCc2cc(C(=O)N3C[C@H]4C[C@@H](C3)c3cccc(=O)n3C4)no2)c1 | . | / | . | / | / | /
O=C1CN=C(c2ccc(Br)cc2)c2c(sc3c2CCCC3)N1CCN1CCCCC1 | . | 55.1 | . | . | . | .
COc1ccc(-c2ccc3n2Cc2cnnn2-c2ccccc2-3)cc1 | . | / | / | / | / | /
C[C@]12CCC3C(CC[C@H]4C[C@@H](O)CC[C@]34C)C1C[C@H](Br)[C@@H]2O (stereo not given in full) | / | . | . | . | . | /
C[C@]12CCC3C(CC[C@H]4C[C@H](O)CC[C@]34C)C1[C@@H](O)C[C@@H]2O (stereo not given in full) | . | . | . | . | . | /
CCN1CCC2(CC1)NC(CO)(CO)CO2 | . | . | . | . | 48.0 | / | GRK2 CP1=.;Aptamer quench SP=.
COC(=O)C1C(OC(=O)c2ccccc2)CC2CCC1N2C (stereo not given) | . | . | . | . | . | .
COC(=O)[C@@H]1[C@@H](C(=O)OC)C2(c3ccccc3-c3ccccc32)N(c2ccc(Cl)cc2)N1C#N | . | 57.8 | . | . | . | .
CN1CCN(Cc2cn(C)c3ccccc23)CC1CCO (stereo not given) | . | . | / | . | . | /
COC(=O)C[C@]1(C(=O)OC)CN(C#N)N(c2ccc(Cl)cc2)C12c1ccccc1-c1ccccc12 | . | 56.6 | 41.3 | . | . | . | NTR1 ag conf=62.2
CN1C2CCC1/C(=C/c1ccccn1)C(=O)/C2=C\c1ccccn1 | . | . | / | ? | 92.0 | / | GRK2 CP1=.;Aptamer quench SP=.
CCc1ccccc1NC(=O)N1C[C@H]2C[C@@H](C1)c1cccc(=O)n1C2 | . | . | . | . | . | /
COC(=O)c1ccc(CN2CCN(Cc3ccccc3)CC2)cc1 | . | . | . | . | . | /
CCCN1CCC2(CC1)NC(CO)(CO)CO2 | . | . | . | . | . | /
COc1ccc(C2=NCC(=O)N(CC(=O)NCc3ccco3)c3sc4c(c32)CCCC4)cc1 | . | . | . | . | . | /
Cc1ccc(-c2cc(-c3ccc(C)cc3)[n+](-c3ccccc3)c(-c3ccc(C)cc3)c2)cc1 | 44.0 | 53.7 | . | . | . | .
